Bioassay records (PubChem)
ELG1 DNA repair – blocks ELG1-dependent DNA repair in HEK293T cells | HEK293T ELG1-luciferase reporter, luminescence, 16 h; DNA damage induced by 5-fluorouridine | Potency, µM (highest dose often 46.1 µM), for inactives: at the highest dose activity change, negative = inhibition, hits mostly inhibitors | hit rate 2.3% among 330,000; further: potency means the concentration at half of the fitted maximal effect; nearly all actives have a fitted effect of over 55% in size
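Reporter activity after DNA damage by 5-fluorouridine is monitored. Compound-treated cells incubate 16 hr at 37 °C, then ONE-Glo is added for 30 min before luminescence reading.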
RORgamma inh – inhibitors of mouse ROR gamma transcriptional activity; P51450; Drosophila S2 Gal4-RORgamma UAS-luciferase reporter, 20 h; Potency, µM (highest dose often 53.6 µM), for the others: at the top dose activity change, negative = inhibition, hits mostly inhibitors; hit rate 5.4% among 310,000; further: potency means the concentration at half of the fitted maximal effect; nearly all actives have a fitted effect of over 60% in size
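Read-out: Photinus luciferase luminescence; inhibitors lower reporter signal. Insect Schneider cells with Gal4-ROR gamma fusion under metallothionein promoter, UAS reporter; 700 uM final copper sulfate induction, 20 hr, ambient temperature.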
Gal4-VP16 FLuc – counter-screen for ROR gamma inhibitors: Gal4-VP16 reporter; Drosophila S2 Gal4-VP16 UAS-luciferase, luminescence, 20 h; AID 2546; hit rate 3.5% among 310,000; Potency, µM (series often up to 53.6 µM), inactives show top-dose activity, negative = inhibition, hits mostly inhibitors;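 further: Gal4-VP16 expression switched on by copper sulfate through the metallothionein promoter; potency means the concentration at half of the fitted maximal effect; nearly all actives have a fitted effect of over 50% in size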
TSHR antagonist – antagonists of human thyroid stimulating hormone receptor | hit rate 0.2% among 330,000 | AID 504810 | activity change, negative = inhibition, % at 11.5 µM | TSHR-expressing cells, TSH-stimulated cAMP HTRF, 2 h; stronger effect = lower value;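 active means activity change below a set negative limit, meaning inhibition stronger than a set level, cut at about -70% in these data; inconclusive means activity change between two set negative limits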
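Read-out is FRET at 665 nm (cryptate excitation 337 nm) from a cryptate-tagged anti-cAMP antibody, competed by cell cAMP against cAMP-d2. Compounds are tested on freshly harvested TSHR cells challenged with 4nM TSH (EC80) for 2 hours at 37 deg C.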
B2AR arrestin – recruits beta-arrestin to the human beta2-adrenergic receptor. P07550. beta-arrestin recruitment to beta2AR, cell-based reporter. Potency, µM (top dose mostly 46.1 µM), for the others: at the highest dose activation, actives largely listed as activators. hit rate 0.02% among 330,000. AID 492947;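 further: potency means the concentration at half of the fitted maximal effect; 0% = DMSO controls and full agonism = EC100 isoproterenol or metaproterenol; nearly all actives have a fitted effect of over 65% in size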
Target sequence (P07550 whole entry, looked up): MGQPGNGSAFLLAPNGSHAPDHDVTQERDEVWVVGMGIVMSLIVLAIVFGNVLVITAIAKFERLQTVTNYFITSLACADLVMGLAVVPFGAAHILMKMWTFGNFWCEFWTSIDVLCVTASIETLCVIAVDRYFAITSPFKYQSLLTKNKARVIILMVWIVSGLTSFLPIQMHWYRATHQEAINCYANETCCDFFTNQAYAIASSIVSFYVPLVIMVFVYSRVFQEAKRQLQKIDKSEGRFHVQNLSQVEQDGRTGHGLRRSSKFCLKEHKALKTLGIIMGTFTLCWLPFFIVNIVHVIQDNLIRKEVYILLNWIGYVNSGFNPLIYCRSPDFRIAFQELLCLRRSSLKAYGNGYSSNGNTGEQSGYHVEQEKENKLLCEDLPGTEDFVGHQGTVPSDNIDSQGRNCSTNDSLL
Starred values were filed as active, the others as inactive; [ ] = another dose, or the depositor's remark. This is a sample that favours compounds with a hit; in the whole collection about 7.5% have one here. Unless noted, the call rests on the fitted dose curve; in most records, active means well fitted curve in the direction sought with a large enough effect; inconclusive means small, poorly fitted or top-dose-only effect, or another doubt; inactive means no such curve, though single readings can be large; an effect the other way counts as inactive or inconclusive. Unless noted, on the % scale 0 is the no-effect control and ±100 the full control effect.

Results for C/C(=N\NC(=S)NCCc1ccccc1)c1cccs1 ?
ELG1 DNA repair: -8%; RORgamma inh: 4.5µM*; Gal4-VP16 FLuc: 1.4µM*; TSHR antagonist: 9; B2AR arrestin: inconclusive

How did CCCc1ccc(Oc2cc(NN3CCCCC3)c([N+](=O)[O-])cc2[N+](=O)[O-])cc1 do in these assays?
ELG1 DNA repair: -12%; RORgamma inh: 37%; Gal4-VP16 FLuc: -7%; TSHR antagonist: 0; B2AR arrestin: 1%

What do the screens show for `O=C(Nc1ccc2ccccc2c1)c1cc(F)c(F)cc1Cl`?
ELG1 DNA repair: inconclusive; RORgamma inh: inconclusive; Gal4-VP16 FLuc: -1%; TSHR antagonist: -3; B2AR arrestin: 0%

Results for Nc1nc2c(F)cccc2s1 ?
ELG1 DNA repair: inconclusive; RORgamma inh: 21%; Gal4-VP16 FLuc: -4%; TSHR antagonist: 17; B2AR arrestin: -1%

What do the screens show for `CS(=O)(=O)Nc1cccc(-c2nc(NCCN3CCOCC3)c3ccccc3n2)c1`?
RORgamma inh: 6%; Gal4-VP16 FLuc: 5%

Results for CNC(=O)c1c(NC(=O)c2nc3ccccc3s2)sc2c1CCC2 ?
ELG1 DNA repair: inconclusive; RORgamma inh: 7.1µM*; Gal4-VP16 FLuc: 8.9µM*; TSHR antagonist: -5; B2AR arrestin: 0%

Results for O=C(NC1=NCCS1)c1cc(-c2ccc(F)cc2)nc2ccccc12 ?
ELG1 DNA repair: inconclusive; RORgamma inh: 10µM*; Gal4-VP16 FLuc: 11µM*; TSHR antagonist: -36; B2AR arrestin: 0%

What do the screens show for `CCN(CC(=O)Nc1ccc(OC)cc1)C(=O)CCc1nc2ccccc2c(=O)[nH]1`?
ELG1 DNA repair: -1%; TSHR antagonist: -3; B2AR arrestin: -1%

Results for CCCc1cc(=O)[nH]c(SCC(=O)Nc2c(C)n(C)n(-c3ccccc3)c2=O)n1 ?
ELG1 DNA repair: 23%; TSHR antagonist: -9; B2AR arrestin: 0%

What do the screens show for `COc1cc(/C=C2\SC(=O)N(CCNC(=O)c3c(C)noc3C)C2=O)cc(OC)c1OC`?
ELG1 DNA repair: 18µM*; TSHR antagonist: -27; B2AR arrestin: 0%

Results for CCOCCOC(=O)C1=C(C)N(C)C(=O)NC1c1ccccc1Cl (stereo not given) ?
ELG1 DNA repair: 10%; RORgamma inh: -15%; Gal4-VP16 FLuc: 2%; TSHR antagonist: -3; B2AR arrestin: 0%

Results for Cn1c(=O)c(NC2CCCCC2)c2c3c(cccc31)C(=O)c1ccccc1-2 ?
ELG1 DNA repair: 18µM*; RORgamma inh: -11%; Gal4-VP16 FLuc: 2%; TSHR antagonist: -1; B2AR arrestin: -1%

Results for COc1cc([N+](=O)[O-])cc(/C=N/NC(=O)c2cncc(Br)c2)c1O ?
ELG1 DNA repair: 23µM*; RORgamma inh: 2.8µM*; Gal4-VP16 FLuc: inconclusive; TSHR antagonist: -15; B2AR arrestin: 0%

Results for CC(C)=NOc1cc(NC(=O)CCl)cc([N+](=O)[O-])c1 ?
ELG1 DNA repair: inconclusive; RORgamma inh: 10µM*; Gal4-VP16 FLuc: 7.1µM*; TSHR antagonist: 0; B2AR arrestin: -1%

Results for CCCN(CCC)Cc1c(C(=O)N/N=C/C(C)=C\c2ccco2)nnn1-c1nonc1N ?
ELG1 DNA repair: 21µM*; RORgamma inh: inconclusive; Gal4-VP16 FLuc: inconclusive; TSHR antagonist: -32; B2AR arrestin: 0%

How did CCCCOC(=O)Nc1ccc(S(=O)(=O)Nc2nc(C)cc(C)n2)cc1 do in these assays?
ELG1 DNA repair: 0%; RORgamma inh: 2%; Gal4-VP16 FLuc: -1%; TSHR antagonist: -2; B2AR arrestin: 0%

Results for CCCn1c(N)c(N(CCOC)C(=O)c2c(CC)noc2C)c(=O)[nH]c1=O ?
ELG1 DNA repair: 25%; TSHR antagonist: -10; B2AR arrestin: 0%

How did COc1cc2c(cc1OC)C1O[C@](c3ccsc3)(C2)OC2=C1C(=O)OC1(CCCCC1)C2 do in these assays?
RORgamma inh: -5%[10 µM]; Gal4-VP16 FLuc: inconclusive; B2AR arrestin: -1%[9.22 µM]

Results for FC(F)(F)c1nc(-c2cccs2)ncc1-c1nnnn1-c1ccc(Cl)cc1 ?
ELG1 DNA repair: 21µM*; RORgamma inh: -21%; Gal4-VP16 FLuc: -6%; TSHR antagonist: -72*; B2AR arrestin: 0%

How did CC1CCc2c(sc(NC(=O)CN3CCN(C(=O)c4ccco4)CC3)c2C#N)C1 (stereo not given) do in these assays?
ELG1 DNA repair: 16µM*; RORgamma inh: inconclusive; Gal4-VP16 FLuc: 2%; TSHR antagonist: 9; B2AR arrestin: 0%

What do the screens show for `O=S(=O)(NCc1ccccn1)c1ccc(Cl)s1`?
ELG1 DNA repair: 1%; RORgamma inh: 8.9µM*; Gal4-VP16 FLuc: inconclusive; TSHR antagonist: 6; B2AR arrestin: -1%

How did CCOC(=O)C(C)/C(C)=N/NC(N)=S (stereo not given) do in these assays?
ELG1 DNA repair: 1%; RORgamma inh: 0.71µM*; Gal4-VP16 FLuc: 1.3µM*; TSHR antagonist: 2; B2AR arrestin: 13%

Results for O=C(NC1=NCCS1)c1ccc(Cl)c(Cl)c1 ?
ELG1 DNA repair: inconclusive; RORgamma inh: 11µM*; Gal4-VP16 FLuc: inconclusive; TSHR antagonist: 1; B2AR arrestin: 0%

How did CCCCSc1nc(C)cc(NC(=S)Nc2ccc(OC)cc2)n1 do in these assays?
ELG1 DNA repair: 1%; RORgamma inh: 1.3µM*; Gal4-VP16 FLuc: 3.5µM*; TSHR antagonist: -3; B2AR arrestin: 0%

How did Cc1nnc(SCC(=O)N2CC(=O)Nc3ccccc32)n1Cc1ccccc1 do in these assays?
ELG1 DNA repair: 0%; RORgamma inh: 14%; Gal4-VP16 FLuc: -8%; TSHR antagonist: 12; B2AR arrestin: 0%

Results for O=S(=O)(c1ccccc1)N1CCC2(CCN(c3ncccn3)CC2)CC1 ?
RORgamma inh: 7%; Gal4-VP16 FLuc: 3%

Results for O=C(Nc1ccc2nc(-c3ccco3)c(-c3ccco3)nc2c1)NC1CC1 ?
ELG1 DNA repair: inconclusive; RORgamma inh: -14%; Gal4-VP16 FLuc: 29%; TSHR antagonist: -7; B2AR arrestin: 0%

What do the screens show for `Fc1ccc(-c2nc3cnccn3c2NC2CCCC2)cc1`?
ELG1 DNA repair: -12%; RORgamma inh: 16%; Gal4-VP16 FLuc: 6%; TSHR antagonist: 7; B2AR arrestin: 0%

What do the screens show for `O=Cc1cccc(Br)c1`?
RORgamma inh: 1%; Gal4-VP16 FLuc: -7%

Results for COC(=O)CC1C2(C)CC34OC5(C)O[C@@]6(C7/C(=C(/OC)C(C)C)C(=O)OC(c8ccoc8)[C@@]7(C)C(OC(=O)C(C)C)C(OC)[C@]6(O5)[C@@]13C)C(OC)[C@]4(OC)C2OC(C)=O (stereo not given in full) ?
RORgamma inh: 16%; Gal4-VP16 FLuc: 3%
